TDP1 inh: TDP1 (human) enzyme inhibition. recombinant TDP1, AlphaScreen DNA substrate cleavage. Potency, µM (highest dose often 130 µM), inactives show at the top dose activity change, negative = inhibition, hits mostly inhibitors. actives 0.28% (n = 350,000); further: potency means the concentration at half of the fitted maximal effect; on the % scale 0 is the no-effect control and ±100 the full control effect; nearly all actives have a fitted effect of over 40% in size
Target sequence (Q9NUW8 whole entry, looked up): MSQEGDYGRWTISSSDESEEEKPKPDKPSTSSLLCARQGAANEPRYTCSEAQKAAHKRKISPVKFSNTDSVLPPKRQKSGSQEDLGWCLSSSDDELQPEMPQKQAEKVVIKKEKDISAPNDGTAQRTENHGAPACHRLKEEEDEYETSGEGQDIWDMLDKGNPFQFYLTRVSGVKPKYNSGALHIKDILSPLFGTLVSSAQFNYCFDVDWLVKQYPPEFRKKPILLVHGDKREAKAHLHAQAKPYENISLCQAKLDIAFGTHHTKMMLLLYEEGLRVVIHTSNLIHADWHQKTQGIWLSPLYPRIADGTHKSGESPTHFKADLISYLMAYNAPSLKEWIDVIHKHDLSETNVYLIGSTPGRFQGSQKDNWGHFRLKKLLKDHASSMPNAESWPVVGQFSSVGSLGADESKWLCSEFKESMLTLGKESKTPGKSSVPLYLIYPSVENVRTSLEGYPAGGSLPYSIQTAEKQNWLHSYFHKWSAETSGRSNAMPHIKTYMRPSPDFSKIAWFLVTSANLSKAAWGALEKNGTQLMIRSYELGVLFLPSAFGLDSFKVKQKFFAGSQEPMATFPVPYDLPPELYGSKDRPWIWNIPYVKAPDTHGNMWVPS
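Tdp1 1 nM final; 15 min RT w/ cpd; substrate 15 nM, 5 min; beads 10 ug/ml, 10 min; AlphaScreen read. Neg ctrl: no enzyme.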
TDP1 cell noCPT: qHTS for Inhibitors of human tyrosyl-DNA phosphodiesterase 1 (TDP1): qHTS in cells in absence of CPT. DT40 Tdp1-/- hTDP1 cells, no CPT, ATP luminescence, 48 h. Potency, µM (series often up to 46.2 µM), for inactives: at the highest dose activity change, negative = growth inhibition, usual class: inhibitors. actives 15% (n = 420,000). AID 686978, 2013; further: potency means the concentration at half of the fitted maximal effect; on the % scale 0 is the no-effect control and ±100 the full control effect; nearly all actives have a fitted effect of over 55% in size
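A cellular qHTS used chicken DT40 cells lacking endogenous Tdp1 but carrying stably transfected human TDP1. Compounds were applied without camptothecin, and cell growth kinetics were judged by ATP-dependent luminescence after ≥48 hr.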
TGFb SMAD3 inh: TGF-b pathway inhibition. HepG2 CAGA-GFP TGF-b/SMAD3 reporter, GFP fluorescence, 18 h; TGF-beta stimulated, 500 pg/mL final. Potency, µM (titrated, usually from 46.1 µM), for inactives: at the highest dose activity, negative = inhibition, actives largely listed as inhibitors. actives 1.2% (n = 410,000). AID 588855; further: potency means the concentration at half of the fitted maximal effect; on the % scale 0 is the no-effect control and ±100 the full control effect; nearly all actives have a fitted effect of over 65% in size
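Inhibition was scored as loss of TGF-beta-induced (500 pg/mL final, 18 hours, 37 degrees C) GFP in HEPG2 cells carrying a CAGA-GFP reporter, in DMEM with 1% FBS. Well GFP was summed per cell; Activity was normalised to unstimulated and stimulated DMSO wells, then concentration-response fitting.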
TDP1 cell CPT: DT40-hTDP1 cell growth loss with CPT; Potency, µM (highest dose often 46.2 µM), for the others: at the top dose activity change, negative = growth inhibition, actives largely listed as inhibitors; chicken DT40 Tdp1-/-;hTDP1 cells + 20 nM CPT, ATP luminescence, 48 h; actives 12% (n = 420,000); further: potency means the concentration at half of the fitted maximal effect; on the % scale 0 is the no-effect control and ±100 the full control effect; nearly all actives have a fitted effect of over 55% in size
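Chicken DT40 Tdp1-/- cells stably complemented with human TDP1 were seeded at 400 cells/well in medium containing 20 nM camptothecin, exposed to pin-transferred compounds, and grown at 37 °C for at least 48 hr. Viability was read as ATP luminescence.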
HepG2 tox-1: counter-screen for TGF-b inhibitors: cytotoxicity in HepG2 cells. actives 0.76% (n = 410,000). HepG2 CAGA-GFP viability, ATP luminescence, 18 h. Potency, µM (titrated, usually from 46.1 µM), inactives show at the top dose activity change, negative = cytotoxicity, actives largely listed as cytotoxic. AID 588856; further: potency means the concentration at half of the fitted maximal effect
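CellTiter-Glo luminescence gave cytotoxicity after 18 hours at 37 degrees C. The cells were HepG2 CAGA-GFP in 1% FBS DMEM, stimulated with 500 pg/mL TGF-beta after compound addition. %Activity was normalised to no-cell wells (complete cell-killing) and DMSO (no toxicity), and curves were fitted and classified.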
IL1B secr inh: inflammasome signaling inhibition, IL-1 beta readout; THP-1 LPS/ATP IL-1B secretion, AlphaLISA, 16 h; stronger effect = lower value; activity change, % at 57.5 µM; actives 4.7% (n = 360,000); AID 743279; in the data active means activity change below about -50%; inconclusive means mostly about -30% to -49%; further: on the % scale 0 is the no-effect control and ±100 the full control effect
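Secreted IL-1B measured by AlphaLISA bead assay after 16 h compound exposure of THP-1 cells; compounds (final up to 57.5 uM) added 1 h before LPS (250 ng/mL) and ATP (1.25 mM) stimulation; lower signal means less secretion.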
TGFb confirm: TGF-b pathway inhibition, cherry-pick retest; shares compounds with TGFb SMAD3 inh; actives 63% (n = 1,600); Potency, µM (doses to about 46.1 µM), for the others: at the highest dose activity, negative = inhibition, hits mostly inhibitors; HepG2 CAGA-GFP TGF-b reporter, GFP fluorescence, 18 h; cells stimulated with TGF-beta, 500 pg/mL; further: potency means the concentration at half of the fitted maximal effect; on the % scale 0 is the no-effect control and ±100 the full control effect; nearly all actives have a fitted effect of over 65% in size
HepG2 tox-2: HepG2 cytotoxicity, TGF-b inhibitor counterscreen; shares compounds with TGFb SMAD3 inh; HepG2 CAGA-GFP viability, ATP luminescence, 18 h; cells stimulated with TGF-beta, 500 pg/mL; Potency, µM (highest dose often 46.1 µM), without a hit: top-dose activity, negative = cytotoxicity, most hits filed as inhibitors; actives 27% (n = 1,600); AID 720535; further: potency means the concentration at half of the fitted maximal effect; on the % scale 0 is the no-effect control and ±100 the full control effect; nearly all actives have a fitted effect of over 70% in size
CCL64 TGFb inh: blocks TGF-b signaling in CCL64 reporter cells; shares compounds with TGFb SMAD3 inh; CCL64 CAGA-GFP reporter, TGF-b stimulated, GFP fluorescence, 18 h; Potency, µM (series often up to 46.1 µM), for inactives: at the highest dose activity, negative = inhibition, hits mostly inhibitors; actives 41% (n = 1,600); AID 720536; further: potency means the concentration at half of the fitted maximal effect; nearly all actives have a fitted effect of over 65% in size
COP TGFb inh: TGF-b inhibition validated with COP promoter. shares compounds with TGFb SMAD3 inh. HepG2 COP-GFP TGF-b reporter, GFP fluorescence, 18 h; cells stimulated by added recombinant TGF-beta. actives 3% (n = 1,600). AID 720537. Potency, µM (series often up to 46.1 µM), for the others: at the highest dose activity, negative = inhibition, usual class: inhibitors; further: potency means the concentration at half of the fitted maximal effect; nearly all actives have a fitted effect of over 70% in size
* hit, by the source's call; ? = inconclusive; . = no result given. Most compounds without a hit are left out; they make up all but 19% or so of the library. Unless noted, the call rests on the fitted dose curve; in most records, active means well fitted curve in the direction sought with a large enough effect; inconclusive means small, poorly fitted or top-dose-only effect, or another doubt; inactive means no such curve, though single readings can be large; an effect the other way counts as inactive or inconclusive.

SMILES	TDP1 inh	TDP1 cell noCPT	TGFb SMAD3 inh	TDP1 cell CPT	HepG2 tox-1	IL1B secr inh	TGFb confirm	HepG2 tox-2	CCL64 TGFb inh	COP TGFb inh
CC(=O)Oc1ccc2c(c1)O/C(=C\c1ccncc1)C2=O	5.5%	-22.6%	24.4%	?	-5.9%	?	.	.	.	.
Cc1ccc(-c2ccc(CCC(=O)O)n2-c2ccc(C(C)C)cc2)cc1	.	-18.0%	?	?	-45.7%	.	.	.	.	.
CC(C)C(=O)N1CCN(c2ccc(NC(=O)c3ccc([N+](=O)[O-])o3)cc2Cl)CC1	0.0%	2.06µM*	7.94µM*	1.16µM*	-55.5%	-105.0*	5.8µM*	20.6µM*	?	-6.8%
CCS(=O)(=O)c1ncc(Cl)c(C(=O)Nc2ccc(S(=O)(=O)N3CCC(C)CC3)cc2)n1	10.2%	2.59µM*	4.47µM*	1.84µM*	1.78µM*	-103.9*	4.61µM*	4.61µM*	2.06µM*	9.2µM*
COc1ccc(N2CC(C(=O)NCc3n[nH]c(=O)c4ccccc34)CC2=O)cc1 (centres undefined)	.	-12.0%	0.5%	-28.0%	-46.7%	0.7	.	.	.	.
COc1ccccc1-c1nc(SCC(=O)NCc2ccccc2)c2c(=O)n(C)c(=O)n(C)c2n1	2.7%	-10.2%	-33.4%	-12.0%	-1.8%	.	.	.	.	.
C=C(C)c1cccc(C(C)(C)NC(=O)Nc2nnc(C(C)C)s2)c1	-0.6%	?	8.91µM*	?	8.4%	65.3	?	0.3%	-6.2%	-0.8%
CC(=O)N1Cc2cc(C(=O)NCC(F)(F)F)nc(-c3cccc(-c4cc5ccccc5o4)c3)c2[C@H]1CCO	.	-29.7%	.	?	.	4.3	.	.	.	.
C(=C\c1ccccc1)/CN1CCN(C(c2cccs2)c2nnnn2Cc2ccccc2)CC1 (centres undefined)	.	20.6µM*	11.2µM*	?	-8.6%	-3.2	16.4µM*	?	?	59.2%
NNC(=O)c1[nH]c2ccc([N+](=O)[O-])cc2c1-c1ccccc1	.	23.1µM*	3.55µM*	20.6µM*	-23.5%	26.4	?	-19.4%	?	-14.2%
CCCc1nc([N+](=O)[O-])c(S(=O)(=O)c2ccccc2)n1CC(C)C	5.3%	3.26µM*	10µM*	16.4µM*	-64.1%	-100.1*	20.6µM*	?	16.4µM*	28.4%

Bioassay records deposited in PubChem by National Center for Advancing Translational Sciences (NCATS).
